# Data from PubChem BioAssay (NCI).
# Compounds without any hit were thinned out: in the full panel of roughly 83,000, 20% have a hit.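 Results are percent growth after 48 hours of single-concentration exposure. 100 means growth as in untreated cells, lower positive values show inhibition; negative values down to -100 show cell death.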 Values without a mark were called inactive. Active and inactive are the calls of the source. The calls were made as follows: active = growth percent below 10; inactive = the rest.
# Tested on: HL-60(TB) leukemia
# Experiment: NCI-60 one-dose screen, 48 h (100 = growth as untreated, 0 = no growth, -100 = all killed)
# Details: 10 µM unless noted
row,SMILES,growth
1,COc1ccc([C@H]2c3cc(OC)c(OC)cc3C=C(C=O)C2CO)cc1OC (stereo partly specified),-13.9% (active)
2,CCCCCCCCCCCCCCCCCCOc1ccccc1CC(=O)OCC[N+](C)(C)C,-38% (active)
3,CCCCCn1cnc2c(=S)nc[nH]c21,95%
4,CCNC(=O)c1[nH]cc(-c2ccc(OC)cc2)c1-c1cc(OC)cc(OC)c1,82.1%
5,CCN(CC)Cc1cccc(C(=O)OC)c1,83.2%
6,O=C(CN1CCCCCC1)Nc1nc2ccc(NCc3ccc(Cl)cc3)cc2s1,95.9%
7,CN1CCC(CNc2ccc3ncc(-c4cccc(OC(F)(F)F)c4)n3n2)CC1,-37.1% (active)
8,Clc1ccc2c(NCCCCNc3nc(N4CCOCC4)nc4ccccc34)ccnc2c1,-59.8% (active)
9,N#Cc1c(N)nc(-c2cc(F)cc(C(F)(F)F)c2)nc1-c1ccccc1F,92.8%
10,CC1CC(C)/C(=N/NC(N)=O)C(C(O)CC2CCC(=O)NC2=O)C1 (stereo unspecified),40.1%
11,COc1ccc2nc(-c3c(-c4ccccc4)nc4ncccn34)[nH]c2c1,98%
12,O=c1[nH]c(=O)c2cc(Cl)cc(Cl)c2[nH]1,100%
13,CC(C)CCOC(=O)c1ccccc1,101%
14,CN(C)c1ccc(-c2ccc3[nH]c(=O)nc(-c4ccccc4)c3c2)cn1,3.35% (active)
15,O=C(OCCCCOC(=O)n1cnc2ccccc21)n1cnc2ccccc21,104%
16,CC(=O)C1CCC2C3CC(F)C4=CC(=O)CCC4(C)C3C(O)CC12C (stereo unspecified),94.2%
17,Cc1cc(Br)c2nsnc2c1[N+](=O)[O-],37.7%
18,COc1cc(C(=O)/C=C/c2c(-c3ccc(F)cc3)nc3ncccn23)cc(OC)c1OC,30.9%
19,Cc1cccc(NC(=O)c2sc3nc4c(cc3c2N)CCC4)c1C,8.43% (active)
20,NNc1nc(-c2cccnc2)nc2c1sc(=S)n2-c1ccccc1,77.1%
21,O=[N+]([O-])c1cccc([I+]c2ccccc2)c1,37.9%
22,COC(=O)C1CCCN1C(=O)[C@@H]1CCCN1C(=O)[C@H](Cc1c[nH]c2ccccc12)NC(=S)Nc1cc(C(F)(F)F)cc(C(F)(F)F)c1 (stereo partly specified),-43.8% (active)
23,COc1cc(OC)cc(N2C(=O)N(Cc3ccc(C(C)(C)C)cc3)c3ccccc3S2(=O)=O)c1,67.9%
24,COc1ccc(-c2nn(-c3cccc(Cl)c3)cc2-c2cc(-c3ccccc3)nc(N)n2)cc1,56.3%
25,COc1ccc(-c2cncn2-c2ccc(-c3nc4cc(OC)c(OC)c(OC)c4s3)cc2)cc1N,27.8%
26,NC(=O)c1cc(Cl)ccc1NC(=O)/C=C/c1ccccc1,-30.8% (active)
